These results are taken from PubChem BioAssay (Tox21).

Test [1] in a line: qHTS assay to identify small molecule antagonists of the estrogen related receptor (ERR) signaling pathway from Tox21 library - cell viability counter screen (AID 1224834). Also: nearly all actives have a fitted effect of over 30% in size. Also: potency is read from the fitted curve at half-maximal effect. Summed up:
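ERR reporter cells were plated 6 h before compound addition, then exposed to test compounds in DMSO for 17.5 h at 37 C. Viability was read as CellTiter-Fluor fluorescence after a 30-minute incubation at 37 C.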
(In general: Quantitative high-throughput screening tests each substance at several concentrations.)

The target in test [2] is Luciferin 4-monooxygenase (Photinus pyralis) (UniProt P08659). In words: qHTS assay to identify small molecule inhibitors of firefly luciferase (AID 1224835). Also: nearly all actives have a fitted effect of over 25% in size. Also: potency is read from the fitted curve at half-maximal effect. As to activity change, negative = inhibition: series mostly up to about 120 µM. Summed up:
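Inhibition of purified Photinus luciferase is measured by luminescence. Substrate levels (D-luciferin, ATP) sit at their KM values. Each compound is tested in a concentration series.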

Test [3] can be described thus: qHTS assay to identify small molecule antagonists of the estrogen related receptor signaling pathway with the pleiotropic PPARgamma coactivator (PGC) from Tox21 10K library (AID 1224841; call rule not given here; also: actives are mostly falling curves and most rising ones were filed inactive; nearly all actives have a fitted effect of over 50% in size; also: potency is read from the fitted curve at half-maximal effect; as to activity, negative = inhibition: series mostly up to about 92 µM). The procedure, abridged: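 PGC/ERR reporter cells were seeded at 2,000 cells/well and held 6 hours at 37 C/5% CO2 before pin-tool addition of compounds in DMSO. After 18 hours at 37 C, One-Glo was added and luminescence read after 30 minutes at room temperature.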

Test [4] is described as follows: qHTS assay to identify small molecule agonists of the estrogen related receptor signaling pathway with the pleiotropic PPARgamma coactivator (PGC) from Tox21 10K library (AID 1224842). Also: nearly all actives have a fitted effect of over 15% in size. The procedure, abridged:
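Luminescence from One-Glo (30 min, room temperature) measured after PGC/ERR cells had 18 h at 37 C with pinned compound (23 nL in DMSO). Cells had been seeded at 2,000 per well and pre-incubated 6 h.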

The target in test [5] is Thyrotropin receptor (Homo sapiens) (UniProt P16473). Put plainly: qHTS assay to identify small molecule agonists of the thyroid stimulating hormone receptor (TSHR) signaling pathway (AID 1224843; calls by dose curve; also: nearly all actives have a fitted effect of over 45% in size). Summed up:
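Screening of the Tox21 10K collection used HEK293 cells engineered with TSHR at 800 cells per well. After a 30-min room-temperature compound exposure, HTRF cAMP reagents were added and fluorescence recorded 1 h later.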

Test [6] can be described thus: qHTS assay to identify small molecule agonists of the hypoxia (HIF-1) signaling pathway (AID 1224846; active = well fitted activation curve with a large enough effect in the signal ratio in the repeat runs, not every such curve was filed as active; the % refers to the signal ratio). Summed up: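 HRE-bla ME-180 cells (beta-lactamase reporter under hypoxia response element) were plated at 2,000 cells/well in medium with 0.5% dialyzed FBS, rested 5 hrs, then given compounds in DMSO for 17 hrs at 37C, 5% CO2. Reporter induction was read with CCF4-AM FRET substrate.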

The nature of test [7]: qHTS assay to identify small molecule agonists of H2AX - cell viability counter screen (AID 1224847; calls by dose curve; also: top concentration of the series differs between compounds; nearly all actives have a fitted effect of over 30% in size). The procedure, abridged: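 We seed wild-type CHO-K1 cells overnight, treat them for 3 hr at 37C with compounds in 15-concentration series, and quantify remaining viability by CellTiter-Glo luminescence.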
A short description of test [8]: qHTS assay to identify small molecule antagonists of the estrogen related receptor (ERR) signaling pathway from Tox21 library (AID 1224848). Also: nearly all actives have a fitted effect of over 50% in size. Also: potency is read from the fitted curve at half-maximal effect. The procedure, abridged:
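Antagonist-mode screen of the Tox21 10K library in an NTP-provided ERR reporter cell line; 18 h compound exposure at 37 C, luminescence measured with ONE-Glo.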

Test [9] can be described thus: qHTS assay to identify small molecule agonists of the estrogen related receptor (ERR) signaling pathway from Tox21 library (AID 1224849; calls by dose curve; also: nearly all actives have a fitted effect of over 15% in size). The procedure, abridged: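 ERR reporter cell line (NTP) seeded, rested 6 h at 37 C/5% CO2, then pinned with Tox21 compounds in DMSO. After 18 h at 37 C, ONE-Glo luciferase luminescence was read following 30 min at room temperature.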

The nature of test [10]: qHTS RealTime-Glo MT Cell Viability Assay in HepG2 cells - 24 hour (AID 1224867). Also: nearly all actives have a fitted effect of over 50% in size. Summed up:
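qHTS, HepG2, 600 cells/well, RealTime-Glo (NanoLuc + prosubstrate) added with cells; 5 h preincubation; DMSO compound addition; 37 C; luminescence at 0/8/16/24/32/40 h.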

Test [11] is described as follows: qHTS RealTime-Glo MT Cell Viability Assay in HEK293 cells - 32 hour (AID 1224868). Also: nearly all actives have a fitted effect of over 50% in size. Also: potency is read from the fitted curve at half-maximal effect. As to activity change, negative = cytotoxic: top concentration of the series differs between compounds. Summed up: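 Assay medium contained NanoLuc luciferase plus cell-permeant prosubstrate, added with HEK293 cells at 600 cells/well. After 5 h at 37 C/5% CO2 compounds were added; plates stayed at 37 C for 40 h with serial luminescence reads.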
The nature of test [12]: A CellTox Green Cytotoxicity Assay to monitor cytotoxicity in HEK293 cells - 0 hour (AID 1224869). Also: nearly all actives have a fitted effect of over 50% in size. Summed up:
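HEK293 cells premixed with CellTox Green dye were seeded at 600 cells/well and left 5 h at 37 C/5% CO2 before pin transfer of 23 nL compound in DMSO. Fluorescence from dye bound to dead-cell DNA was read during 40 h treatment.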

Test [13] in a line: qHTS RealTime-Glo MT Cell Viability Assay in HepG2 cells - 40 hour (AID 1224870). Also: nearly all actives have a fitted effect of over 50% in size. Summed up: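 Real-time viability: cells seeded at 600 per well together with NanoLuc and cell-permeant prosubstrate, compounds added after 5 h incubation. Luminescence tracked at 0, 8, 16, 24, 32 and 40 h of exposure.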
Test [14] is described as follows: qHTS assay to identify small molecule agonists of the constitutive androstane receptor (CAR) signaling pathway - cell viability counter screen (AID 1224836). Also: series mostly up to about 92 µM; nearly all actives have a fitted effect of over 45% in size. Summed up: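 Counter screen multiplexed with the CAR reporter readout: HepG2 cells co-transfected with hCAR and the CYP2B6-2.2kb construct receive a 15-concentration compound series and 0.75 uM PK11195 (final), then CellTiter-Fluor fluorescence is read after 23 h.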

A short description of test [15]: qHTS assay to identify small molecule antagonists of the constitutive androstane receptor (CAR) signaling pathway - cell viability counter screen (AID 1224837). Also: series mostly up to about 92 µM; nearly all actives have a fitted effect of over 45% in size. The procedure, abridged: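 HepG2 cells stably expressing hCAR and a CYP2B6-2.2kb reporter were plated and pre-incubated 4 hr at 37 C/5% CO2, then given compounds at 15 concentrations plus 50 nM CITCO (final). After 23 hr, viability was read by CellTiter-Fluor fluorescence.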

The target of test [16] is Nuclear receptor subfamily 1 group I member 3 (Homo sapiens) (UniProt Q14994). Put plainly: qHTS assay to identify small molecule antagonists of the constitutive androstane receptor (CAR) signaling pathway (AID 1224838). Also: nearly all actives have a fitted effect of over 40% in size. Summed up:
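HepG2 cells stably co-transfected with hCAR and a CYP2B6-2.2kb luciferase reporter were seeded 4 h before compound addition at 15 concentrations. Cells were stimulated with 50 nM CITCO (final) for 24 h at 37 C; luciferase luminescence was then read.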

Test [17] shares this target. In words: qHTS assay to identify small molecule agonists of the constitutive androstane receptor (CAR) signaling pathway (AID 1224839). Also: series mostly up to about 92 µM; nearly all actives have a fitted effect of over 15% in size. The procedure, abridged: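 A 15-concentration quantitative screen uses HepG2 cells co-transfected stably with human CAR and CYP2B6-2.2kb reporter. Treatment lasts 24 h with 0.75 uM PK11195 final present; ONE-Glo luminescence is the signal.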

A short description of test [18]: qHTS assay to identify small molecule antagonists of the estrogen related receptor signaling pathway with the pleiotropic PPARgamma coactivator (PGC) from Tox21 10K library - cell viability counter screen (AID 1224840; active = well fitted cell-killing curve with a large enough effect in the repeat runs, not every such curve was filed as active; also: nearly all actives have a fitted effect of over 40% in size). Summed up: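 PGC/ERR cells were seeded at 2,000 cells/well and left 6 hours at 37 C/5% CO2 before pin-tool addition of compounds in DMSO. After 17.5 hours at 37 C, CellTiter-Fluor was added and fluorescence read 30 minutes later.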

Test [19] in a line: qHTS assay to identify small molecule agonists of the hypoxia (HIF-1) signaling pathway - cell viability counter screen (AID 1224844; calls by dose curve; also: nearly all actives have a fitted effect of over 50% in size). The procedure, abridged:
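HRE-bla ME-180 cells in medium with 0.5% dialyzed FBS were preincubated 5 hrs at 37C, exposed to compounds for 17 hrs, then viability was read as CellTiter-Glo luminescence after 30 min at room temperature, in the reporter wells.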

A short description of test [20]: qHTS assay to identify small molecule agonists of H2AX (AID 1224845; active = well fitted activation curve with a large enough effect in the signal ratio in the repeat runs, not every such curve was filed as active; the % refers to the signal ratio). Summed up: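 Phospho-H2AX Ser139 measured by HTRF (ex 320 nm; em 665 and 620 nm) after 24 hr antibody incubation. Compounds, 15 concentrations, 0.76% DMSO, were applied to CHO-K1 cells for 3hr at 37C before lysis.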

Unmarked numbers belong to inactive results. Inconclusive results are not listed. Active and inactive are the calls of the source. Unless noted, calls follow the shape of the dose curve; as a rule, active = well fitted curve in the direction sought with a large enough effect in the repeat runs; inconclusive = weak or mixed curves; inactive = no such curve, though single readings can be large; an effect the other way counts as inactive or inconclusive.
% is scaled to controls: 0 for no effect and ±100 for the full control effect.

Thyrotropin receptor (Homo sapiens), sequence (P16473 whole entry, looked up): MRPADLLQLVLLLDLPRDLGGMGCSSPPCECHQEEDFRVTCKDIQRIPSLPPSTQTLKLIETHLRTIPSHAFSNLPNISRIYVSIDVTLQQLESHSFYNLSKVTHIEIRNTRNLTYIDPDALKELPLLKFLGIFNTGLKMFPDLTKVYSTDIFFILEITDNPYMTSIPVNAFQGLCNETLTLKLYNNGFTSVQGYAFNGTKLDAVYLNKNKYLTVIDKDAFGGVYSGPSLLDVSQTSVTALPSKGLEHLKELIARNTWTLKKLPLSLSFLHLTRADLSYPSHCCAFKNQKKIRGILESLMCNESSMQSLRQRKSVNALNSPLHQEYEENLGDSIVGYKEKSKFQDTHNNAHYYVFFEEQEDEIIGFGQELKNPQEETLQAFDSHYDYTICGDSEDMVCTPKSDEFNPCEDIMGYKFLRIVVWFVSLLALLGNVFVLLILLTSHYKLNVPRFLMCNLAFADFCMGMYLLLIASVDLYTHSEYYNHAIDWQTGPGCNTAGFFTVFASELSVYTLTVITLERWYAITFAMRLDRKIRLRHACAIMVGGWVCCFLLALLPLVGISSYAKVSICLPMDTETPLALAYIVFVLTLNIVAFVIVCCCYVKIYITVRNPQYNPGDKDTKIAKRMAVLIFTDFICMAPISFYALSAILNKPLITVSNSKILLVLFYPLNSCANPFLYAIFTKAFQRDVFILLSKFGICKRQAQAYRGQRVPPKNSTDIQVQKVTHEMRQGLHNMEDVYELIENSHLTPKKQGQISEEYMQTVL
Nuclear receptor subfamily 1 group I member 3 (Homo sapiens), sequence (Q14994 whole entry, looked up): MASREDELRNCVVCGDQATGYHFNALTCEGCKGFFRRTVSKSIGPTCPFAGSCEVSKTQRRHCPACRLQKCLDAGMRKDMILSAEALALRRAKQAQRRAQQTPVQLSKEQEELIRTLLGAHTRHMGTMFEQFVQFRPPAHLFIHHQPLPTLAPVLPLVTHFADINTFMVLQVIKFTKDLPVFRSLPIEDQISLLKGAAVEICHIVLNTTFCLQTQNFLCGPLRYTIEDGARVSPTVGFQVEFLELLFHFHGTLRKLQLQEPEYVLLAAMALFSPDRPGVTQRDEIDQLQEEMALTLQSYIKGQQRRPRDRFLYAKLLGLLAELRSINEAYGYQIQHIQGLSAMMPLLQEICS
Luciferin 4-monooxygenase (Photinus pyralis), sequence (P08659 whole entry, looked up): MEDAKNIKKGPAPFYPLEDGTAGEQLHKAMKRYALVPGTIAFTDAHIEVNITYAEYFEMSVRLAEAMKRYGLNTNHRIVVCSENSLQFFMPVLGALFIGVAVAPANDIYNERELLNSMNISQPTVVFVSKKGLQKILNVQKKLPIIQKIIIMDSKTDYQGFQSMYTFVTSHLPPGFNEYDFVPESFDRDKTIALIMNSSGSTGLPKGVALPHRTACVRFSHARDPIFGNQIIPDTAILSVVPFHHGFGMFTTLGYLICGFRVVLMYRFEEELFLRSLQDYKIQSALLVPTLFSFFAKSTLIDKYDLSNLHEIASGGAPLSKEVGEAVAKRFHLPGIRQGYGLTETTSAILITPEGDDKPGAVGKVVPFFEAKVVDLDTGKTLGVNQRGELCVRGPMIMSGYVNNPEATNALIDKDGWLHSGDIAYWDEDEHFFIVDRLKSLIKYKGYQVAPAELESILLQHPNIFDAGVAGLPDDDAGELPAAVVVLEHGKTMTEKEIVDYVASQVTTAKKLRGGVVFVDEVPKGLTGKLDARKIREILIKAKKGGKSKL

Regarding `CCN(Cc1ccccc1)c1ccccc1`, the Potency was 24 µM (active) in test [1], 42.7 µM (active) in [3], 30.3 µM (active) in test [8] and 19.3 µM (active) in test [11]. The Potency entry in [2], in test [4], in [5] and in test [13] was “inactive” throughout. Further, the call in test [6], in test [7], in test [9], in test [10] and in test [12] was inactive.

`CCCCc1nc(Cl)c(CO)n1Cc1ccc(-c2ccccc2-c2nn[nH]n2)cc1`: the Potency result in test [1], in test [16], in test [17], in [19], in test [20] and in [11] was “inactive” each time. In test [13], the Potency entry was “inactive”. The molecule was classed as inactive in test [14], in [15], in test [18], in test [6], in [7] and in test [10]. Besides, the result in test [12] was inactive.

Consider `CC(=O)c1ccc2ccccc2c1`, for which the Potency entry in [1], in [16], in [17], in [19], in [20] and in [11] was “inactive” throughout. For the same molecule, in [13], the Potency entry is “inactive”. The outcome in [14], in test [15], in test [18], in [6], in test [7] and in [10] was inactive. Also, in test [12], the molecule was called inactive.

In the case of `CCC(C)(CN(C)C)OC(=O)c1ccccc1` (configuration not stated), the Potency entry in test [1], in test [20], in [11] and in test [13] was “inactive” throughout. For the same molecule, the outcome in test [14], in test [18], in test [7], in [10] and in test [12] was inactive.

As to `Cc1ccc(-c2ccccc2C#N)cc1`, the Potency result in [1], in [16], in test [17], in [5], in test [19] and in test [20] was “inactive” in each case. The Potency result in test [11] and in test [13] was “inactive” throughout. The result in test [14], in test [15], in test [18], in test [6], in [7] and in test [10] was inactive. The result in [12] was inactive.

Turning to `CCCCS(=O)(=O)N[C@@H](Cc1ccc(OCCCCC2CCNCC2)cc1)C(=O)O`, the Potency result in test [1], in [2], in [19], in [20], in test [11] and in test [13] was “inactive” throughout. The call in test [14], in test [18], in [6], in [7], in test [10] and in [12] was inactive.

For the molecule `NC(N)=NCCN1CCCCCCC1`, the viability change, negative = cytotoxic in test [1] is 1.48% [at 0.349 µM]; in test [18], -1.22% [at 0.349 µM]. The activity change, negative = inhibition in test [2] was -0.118% [at 0.435 µM]. The activation in [5] is -0.603% [at 0.349 µM]. In addition, the figures for the activity change, negative = cytotoxicity in test [19], in [7] and in test [10] were -1.67% [at 0.29 µM], 0.639% [at 0.582 µM] and 0.287% [at 0.29 µM], respectively. For the same molecule, the activation (H2AX phosphorylation) in test [20] is 0.429% [at 0.582 µM]. For the same molecule, the activity, negative = inhibition in test [8] is 12.8% [at 0.349 µM]. In test [9], the activity change, positive = activation is 7.2% [at 0.349 µM]. Besides, the activity change, negative = cytotoxic in [11] is -3.18% [at 0.29 µM]; in test [13], 0.511% [at 0.29 µM]. Besides, in test [12], the cytotoxicity was 4.87% [at 0.29 µM].

On to `CCCCCC(=O)OCCc1ccccc1`, for which the Potency in test [2] was 15.9 µM (active). In addition, the call in test [14], in [15], in test [18], in test [6], in [7] and in test [9] was inactive. For the same molecule, the result in test [10] and in [12] was inactive. The Potency result in test [16], in test [17], in [3], in test [4], in test [5] and in [19] was “inactive” in each case. Further, the Potency entry in test [20], in [8], in test [11] and in [13] was “inactive” in each case.

Consider `COCCOC[C@H](CC1(C(=O)NC2CCC(C(=O)O)CC2)CCCC1)C(=O)Oc1ccc2c(c1)CCC2` (some centres not stated), for which the Potency entry in test [2], in [16], in test [17], in [3], in test [4] and in [19] was “inactive” throughout. For the same molecule, the Potency result in test [20], in test [8], in test [11] and in test [13] was “inactive” in each case. The call in test [14], in test [15], in [18], in [6], in test [7] and in [9] was inactive. Besides, the result in test [10] and in [12] was inactive.
